Assay results: PubChem BioAssay (EPA / NIEHS)
Calls of active or inactive are those of the source. How the source made its calls: active means hit-call score of the fitted dose curve at least 0.9, where 1 is the maximum; inactive means score below 0.9.

The molecules below were run on Cytochrome P450 7A1 (Homo sapiens) (UniProt P22680) (assay: LTEA_HepaRG_CYP7A1: Life Technologies and Expression Analysis (LTEA) Assay for Cytochrome P450 7A1 (CYP7A1) using HepaRG (AID 2283496)). Details: mRNA level, 48 h; actives raise or lower the signal.
Experimental: LTEA_HepaRG is a cell based, multiplexed-readout assay that uses HepaRG, a human liver cell line, with measurements taken at 48 hours after chemical dosing on a 96-well plate.LTEA_HepaRG_CYP7A1 is one of 102 assay component(s) measured in the LTEA HepaRG cell culture assay. It is a marker of NR mediated metabolism.Data from the assay component LTEA_HepaRG_CYP7A1 was analyzed into 1 endpoint. This assay endpoint, LTEA_HepaRG_CYP7A1, was analyzed with bidirectional fitting relative to DMSO as the negative control and baseline of activity. Using a type of inducible reporter, measures of mRNA induction for gain or loss-of-signal activity can be used to understand regulation of transcription factor activity. To generalize the intended target to other relatable targets, this assay endpoint is annotated to the cyp intended target family, where the subfamily is xenobiotic metabolism.
A total of 1060 chemcials from the ToxCast library were tested in eight-point concentration-response experiments. Cell culture and cytotoxicity assays were conducted at Thermo Fisher Scientific's Custom Services facility (Madison, WI). A single lot of human HepaRG cells (Thermo Fisher Scientific, Frederick, MD) was used for the cell culture experiments. 96-well format collagen type I coated plates of human HepaRG cells were prepared using established methods. Briefly, cryopreserved HepaRG cells were thawed, plated at a density of approximately 100,000 cells/well in HepaRG Thaw, Plate, and General Purpose media (HPRG770, Thermo Fisher Scientific), and incubated for 48 hours. 0.5% DMSO was selected as vehicle control to balance the requisite need of DMSO in HepaRG cultures to maintain differentiation (for example, baseline metabolism, proportions of hepatocytes vs. cholangiocytes), while enabling further hepatic receptor pathway activation (for example, PXR and CAR) in response to chemical exposure. 48 hours after plating, the culture medium was replaced with HepaRG Serum-Free Incudtion Media. Cells were exposed to each test chemical in duplicate and maintained in CO2 incubators for another 48 hours. Chemical plates were thawed to room temperature and 200x concentrations of treatment groups were prepared. 8-point conentration-reponse curves were made with the highest exposure at 100 uM, followed by half-log dilutions, all in 0.5% DMSO. Each test plate contained variouse controls, induction positive controls (1mM phenobarbital), cytotoxicity positive controls ([…] aflatoxin B1), vehicle controls (0.5% DMSO), and total lysis controls (0.5% DMSO). Cell morphology images were taken using an Essen IncuCyte FLR automated microscope, with six 96-well plates imaged in about 24 minutes. Images were captured and exported and JPEG files. Spent culture media was transfered to black-well plates for the LDH assay, and remaining media was sorted at -80 C for later use. Cells were treated with RLT buffer and frozen until shipped for gene expression analysis. Total RNA was isolated from the cell suspension in 75 uL of Buffer RLT (Qiagen, Germantown, MD 20874) by Quintiles/Expression Analysis (Durham, NC) using a custom isolation procedure. Total RNA from each plate well was transferred to a preamplification plate. Fluidigm's 96.96 Dynamic ArrayTM (Fluidigm, Amsterdam, the Netherlands) technology was used for gene expression analyses by quantitative reverse transcription polymerase chain reaction (qRT-PCR, performed by Quintiles/Expression Analysis, Durham, NC)89. Standard TaqManTM Assays (Applied Biosystems/ThermoFisher Scientific, Foster City, CA) were used to assess the expression of 93 genes selected based on their selectivity and sensitivity to important hepatic receptors known to be modulated by environmental chemicals; importance in human hepatocyte functionality; and hepatotoxicity. […]

Question: How did the outcome turn out when `O=c1ccc(=O)[nH][nH]1` was run?
Answer: The outcome was “inactive”.

Question: Which AC50 does the source give for `COc1cccc(C(=O)NN(C(=O)c2cc(C)cc(C)c2)C(C)(C)C)c1C` here?
Answer: The AC50 was 2.88 µM (active).

Question: For `CCCOCC(=Nc1ccc(Cl)cc1C(F)(F)F)n1ccnc1`, which AC50 is on record?
Answer: The AC50 was 30.6 µM (active).

Question: With `CNc1cnn(-c2cccc(C(F)(F)F)c2)c(=O)c1Cl` as the molecule, how does the AC50 read?
Answer: Its AC50 is 21.4 µM (active).

Question: With `CCOP(=O)(OCC)Oc1cc(C)nc(C(C)C)n1` as the molecule, how does the outcome read?
Answer: The outcome was “inactive”.

Question: For `CCC(=O)Nc1ccc(Cl)c(Cl)c1`, which outcome is on record?
Answer: The outcome was “inactive”.

Question: `CC(C)=CC1C(C(=O)OCN2C(=O)C3=C(CCCC3)C2=O)C1(C)C` (stereo not given) was tested. Which outcome did it give?
Answer: Its outcome is “inactive”.

Question: For `Nc1nc(N)nc(NC2CC2)n1`, which outcome is on record?
Answer: Its outcome is “inactive”.

Question: `CC(C1CC1)C(O)(Cn1cncn1)c1ccc(Cl)cc1` (stereo not given) was tested. Which AC50 did it give?
Answer: Its AC50 is 18.8 µM (active).

Question: How did the AC50 turn out when `CCOC(=O)CC(SP(=O)(OC)OC)C(=O)OCC` (stereo not given) was run?
Answer: The AC50 was 50 µM (active).

Question: Which AC50 does the source give for `CCOP(=O)(NC(C)C)Oc1ccc(SC)c(C)c1` (stereo not given) here?
Answer: The AC50 was 3.62 µM (active).

Question: `O=C(O)c1cc(Oc2ccc(C(F)(F)F)cc2Cl)ccc1[N+](=O)[O-]` was tested. Which outcome did it give?
Answer: The outcome was “inactive”.

Question: How did the AC50 turn out when `O=[N+]([O-])c1cc(C(F)(F)F)c(Cl)c([N+](=O)[O-])c1Nc1ncc(C(F)(F)F)cc1Cl` was run?
Answer: Its AC50 is 23 µM (active).

Question: How did the AC50 turn out when `FC(F)C(F)(F)OCC(Cn1cncn1)c1ccc(Cl)cc1Cl` (stereo not given) was run?
Answer: Its AC50 is 44.6 µM (active).

Question: Which outcome does the source give for `CC[C@H](C)[C@H]1O[C@]2(C=C[C@@H]1C)C[C@@H]1C[C@@H](C/C=C(\C)[C@@H](O[C@H]3C[C@H](OC)[C@@H](O[C@H]4C[C@H](OC)[C@@H](NC)[C@H](C)O4)[C@H](C)O3)[C@@H](C)/C=C/C=C3\CO[C@@H]4[C@H](O)C(C)=C[C@@H](C(=O)O1)[C@]34O)O2` here?
Answer: Its outcome is “inactive”.

Question: Which outcome does the source give for `C[N+]1(C)CCCCC1` here?
Answer: The outcome was “inactive”.

Question: `Cc1cc(C2CC2)nc(Nc2ccccc2)n1` was tested. Which outcome did it give?
Answer: Its outcome is “inactive”.

Question: With `CN(C)C(=O)Nc1cccc(C(F)(F)F)c1` as the molecule, how does the outcome read?
Answer: Its outcome is “inactive”.

Question: Which outcome does the source give for `Cc1ccn2nc(S(=O)(=O)Nc3c(F)cccc3F)nc2n1` here?
Answer: Its outcome is “inactive”.

Question: How did the outcome turn out when `CCc1cccc(C)c1N(C(=O)CCl)C(C)COC` (stereo not given) was run?
Answer: Its outcome is “inactive”.

Question: For `CCCCOC(=O)c1ccccc1C(=O)O`, which outcome is on record?
Answer: The outcome was “inactive”.

Question: Which outcome does the source give for `CN1COCN(Cc2cnc(Cl)s2)C1=N[N+](=O)[O-]` here?
Answer: Its outcome is “inactive”.

Question: With `CC(=NC#N)N(C)Cc1ccc(Cl)nc1` as the molecule, how does the outcome read?
Answer: Its outcome is “inactive”.

Question: `CCOP(=O)(SC(C)CC)N1CCSC1=O` (stereo not given) was tested. Which AC50 did it give?
Answer: The AC50 was 32.3 µM (active).

Question: `CCCCSP(=O)(SCCCC)SCCCC` was tested. Which AC50 did it give?
Answer: Its AC50 is 50 µM (active).

Question: How did the outcome turn out when `CCOP(=S)(OCC)SCCSCC` was run?
Answer: Its outcome is “inactive”.

Question: Which outcome does the source give for `COc1cc(OC)nc(Sc2cccc(Cl)c2C(=O)O)n1` here?
Answer: Its outcome is “inactive”.

Question: For `CCCSP(=O)(OCC)SCCC`, which AC50 is on record?
Answer: Its AC50 is 22.1 µM (active).

Question: For `COc1ccc(C(=CC(=O)N2CCOCC2)c2ccc(Cl)cc2)cc1OC`, which outcome is on record?
Answer: Its outcome is “inactive”.

Question: For `COP(=O)(NC(C)=O)SC` (stereo not given), which outcome is on record?
Answer: The outcome was “inactive”.

Question: With `CCOP(=S)(OCC)Oc1ccc([N+](=O)[O-])cc1` as the molecule, how does the AC50 read?
Answer: Its AC50 is 1.78 µM (active).

Question: `C#CCC1=C(C)C(OC(=O)C2C(C=C(C)C)C2(C)C)CC1=O` (stereo not given) was tested. Which outcome did it give?
Answer: The outcome was “inactive”.

Question: With `S=C1NCCN1` as the molecule, how does the outcome read?
Answer: Its outcome is “inactive”.

Question: How did the outcome turn out when `CCOP(=S)(OCC)OC(Cl)C(Cl)(Cl)Cl` (stereo not given) was run?
Answer: The outcome was “inactive”.

Question: How did the outcome turn out when `COP(=O)(OC)SCn1c(=O)oc2cc(Cl)cnc21` was run?
Answer: Its outcome is “inactive”.

Question: `CSc1nc(NC(C)C)nc(NC(C)C)n1` was tested. Which AC50 did it give?
Answer: Its AC50 is 50 µM (active).

Question: How did the outcome turn out when `CCOC(=O)COc1cc(-c2nn(C)c(OC(F)F)c2Cl)c(F)cc1Cl` was run?
Answer: Its outcome is “inactive”.

Question: With `CC(Oc1cccc(Cl)c1)C(=O)O` (stereo not given) as the molecule, how does the outcome read?
Answer: The outcome was “inactive”.

Question: `CCCOc1nn(C(=O)NS(=O)(=O)c2ccccc2C(=O)OC)c(=O)n1C` was tested. Which outcome did it give?
Answer: Its outcome is “inactive”.

Question: Which outcome does the source give for `CCCSP(=O)(OCC)Oc1ccc(Br)cc1Cl` (stereo not given) here?
Answer: Its outcome is “inactive”.
